Reference: PubChem BioAssay
“And” between values parts separate entries of the source, which are not always exact repeats. Identical values can stand only once. The source made the active and inactive calls.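 How the source made its calls, unless noted: active means normalized viability below 100% at a tested concentration; inactive means the rest.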

Key:
[1] = Wnt pathway potentiators raising nuclear beta-catenin – imaging, WNT3A-conditioned medium, mouse C2C12, NPC library, primary screen (AID 1117326; in the data active means nuclear beta-catenin stimulation mostly above about 4.2%, no sharp cut-off; inactive means mostly below about 10%); conditions: stronger effect = higher value
[2] = stimulators of insulin release from INS-1E, primary screen, cell-based, 5 mM glucose, NPC library (AID 1117329;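 active means compound raises insulin release from rat beta cells at 5 mM glucose, no numeric limit stated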); conditions: rat INS-1E insulin secretion, at 10 µM, stronger effect = higher value
[3] = growth inhibition of GSK3B-pretreated HCT116 cells – cell-based, CellTiter-Glo, 0.2 to 20 µM (AID 1117336;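 active means compounds lowering colon cancer cell viability after pretreatment blocking the GSK3B kinase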); conditions: HCT116 viability after GSK3B inhibitor, at 20 µM, stronger effect = higher value
[4] = inhibition of endothelial tube formation, primary screen, imaging, VEGF stimulated, CD31 staining, tube area, NPC library (AID 1117340;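 active means compound that reduces growth-factor-driven endothelial tube area in a mixed cell culture, no cutoff stated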); conditions: VEGF-stimulated ADSC/ECFC co-culture, at 10 µM, stronger effect = higher value
[5] = GLP1 release stimulators, primary, NCI-H716, NPC library (AID 1117341;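 active means compound raises GLP1 secretion from the human gut endocrine cells, with no numeric limit stated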); conditions: NCI-H716 cells, at 10 µM, stronger effect = higher value
[6] = HCT116 colon cancer cell growth inhibition, primary screen, CellTiter-Glo luminescence, NPC library (AID 1117342;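 active means compounds that lower survival of HCT116 colon cancer cells in the luminescence readout, no numeric limit stated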); conditions: at 20 µM (top of the series)
[7] = reduced SW480 viability measured with CellTiter-Glo, NPC library, primary (AID 1117343;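 active means compounds that lower viability of the colon cancer cells in the luminescence readout, with no numeric limit stated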); conditions: CellTiter-Glo luminescence; at 20 µM (top of the series)
[8] = NPC library primary testing for decreased DLD-1 cell viability via CellTiter-Glo (AID 1117346;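 active means compounds that lower survival of DLD-1 colon cancer cells in the luminescence readout, no cutoff given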); conditions: DLD-1 viability, CellTiter-Glo luminescence; at 20 µM (top of the series)
[9] = target: 6-phosphogluconate dehydrogenase, decarboxylating (Homo sapiens) (UniProt P52209); assay: inhibition of human phosphogluconate dehydrogenase – biochemical, recombinant enzyme, NADPH absorbance, primary screen (AID 1159550;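 active means at least 20% inhibition of 6-phosphogluconate dehydrogenase activity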); conditions: recombinant 6PGD, NADPH absorbance 341 nm; at 10 µM; stronger effect = higher value
Sequence of 6-phosphogluconate dehydrogenase, decarboxylating (Homo sapiens) (P52209 whole entry, looked up): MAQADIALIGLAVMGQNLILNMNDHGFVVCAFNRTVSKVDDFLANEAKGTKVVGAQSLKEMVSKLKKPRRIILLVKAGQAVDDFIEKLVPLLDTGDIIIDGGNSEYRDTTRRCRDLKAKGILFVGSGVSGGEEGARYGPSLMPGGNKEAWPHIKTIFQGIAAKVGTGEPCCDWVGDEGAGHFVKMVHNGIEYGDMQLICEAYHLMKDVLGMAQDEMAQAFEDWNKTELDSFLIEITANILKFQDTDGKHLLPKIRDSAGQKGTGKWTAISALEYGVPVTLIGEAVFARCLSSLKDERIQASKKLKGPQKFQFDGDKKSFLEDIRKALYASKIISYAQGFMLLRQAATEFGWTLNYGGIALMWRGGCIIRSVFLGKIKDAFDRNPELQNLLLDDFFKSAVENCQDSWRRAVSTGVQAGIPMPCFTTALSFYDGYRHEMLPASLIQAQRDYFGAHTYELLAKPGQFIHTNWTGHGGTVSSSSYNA

[10] = EMT-state selective cytotoxicity in co-culture – imaging, PC-3E GFP, TEM4-18 mCherry, primary screen (AID 1345086;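 active means compounds killing one labelled cell type while sparing the other, by normalised counts and ratio limits, not self-fluorescent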;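 on all read-outs here: cells exposed to compound for 72 h before imaging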;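 on red/green cell ratio (normalised): normalised mesenchymal count divided by normalised epithelial count so high means epithelial killing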); conditions: PC-3E GFP / TEM4-18 mCherry co-culture, imaging cell counts, at 1 µM; for red/green cell ratio (normalised): actives lie on both sides, counts scaled to control wells, 1 = unselective
[11] = MELAS cybrid and Rieske KO viability enhancers – cell-based, MELAS cybrids, Rieske KO mouse fibroblasts, CellTiter-Glo, primary screen (AID 1508586;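 active means mean z-score across replicates of 1.96 or higher in either the MELAS or the Rieske mutant cell line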;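 further: z relative to plate mean and SD of compound and empty wells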); conditions: low glucose
[12] = target: NAD(+) hydrolase SARM1 (Homo sapiens) (UniProt Q6SZW1); assay: blocking NAD cleavage by SARM1 SAM-TIR – cell lysate, NAD-Glo luminescence (AID 1508614;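 active means compound whose remaining NAD level is above about 45 nM, limit read from the data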); conditions: SAM-TIR HEK293T lysate NADase, at 1 µM, stronger effect = higher value
Sequence of NAD(+) hydrolase SARM1 (Homo sapiens) (Q6SZW1 whole entry, looked up): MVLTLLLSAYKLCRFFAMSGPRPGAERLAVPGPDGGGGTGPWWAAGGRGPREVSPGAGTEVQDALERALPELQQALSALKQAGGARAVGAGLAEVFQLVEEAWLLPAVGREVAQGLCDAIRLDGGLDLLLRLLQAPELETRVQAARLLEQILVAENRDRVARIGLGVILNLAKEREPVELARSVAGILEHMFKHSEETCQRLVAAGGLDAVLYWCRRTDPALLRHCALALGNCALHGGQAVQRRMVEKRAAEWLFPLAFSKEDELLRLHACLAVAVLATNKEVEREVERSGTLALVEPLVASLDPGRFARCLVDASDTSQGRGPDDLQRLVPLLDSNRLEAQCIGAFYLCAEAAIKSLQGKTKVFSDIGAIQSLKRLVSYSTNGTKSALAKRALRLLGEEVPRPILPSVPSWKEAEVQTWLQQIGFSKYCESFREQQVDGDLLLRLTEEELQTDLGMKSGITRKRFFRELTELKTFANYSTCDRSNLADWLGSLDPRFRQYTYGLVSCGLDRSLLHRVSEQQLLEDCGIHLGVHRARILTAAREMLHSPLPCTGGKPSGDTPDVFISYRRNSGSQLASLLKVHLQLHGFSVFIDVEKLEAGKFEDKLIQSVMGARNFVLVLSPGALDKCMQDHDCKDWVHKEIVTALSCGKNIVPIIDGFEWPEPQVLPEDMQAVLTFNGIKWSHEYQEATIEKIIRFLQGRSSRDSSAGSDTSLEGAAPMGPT

F380Y = assay: BK channel mutant inhibitors and activators – cell-based, U2OS BacMam, thallium flux, beta subunits, selectivity assay, profiling panel (AID 1259406;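 active means thallium flux through the channel raised or lowered by more than 3 SD from vehicle-only wells, actives on both sides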;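 further: initial slope of Thallos dye fluorescence rise after thallium is added; log ratio against the mean of 0.3% DMSO vehicle wells on the same plate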); conditions: U2OS BacMam BK variants, at 30 µM
F380Y/beta1 = assay: as above; conditions: U2OS BacMam BK variants, at 30 µM
F380Y/beta2Delta = assay: as above; conditions: U2OS BacMam BK variants, at 30 µM
F380Y/beta4 = assay: as above; conditions: U2OS BacMam BK variants, at 30 µM
[13] = target: Calcium-activated potassium channel subunit alpha-1 (Homo sapiens) + Leucine-rich repeat-containing protein 26 (Homo sapiens) (UniProt Q12791+Q2I0M4); assay: as above; conditions: U2OS BacMam BK variants, F380Y/Slo1WT/gamma1, at 30 µM
Sequence of Calcium-activated potassium channel subunit alpha-1 (Homo sapiens) + Leucine-rich repeat-containing protein 26 (Homo sapiens) (Q2I0M4 whole entry, looked up, one chain of several): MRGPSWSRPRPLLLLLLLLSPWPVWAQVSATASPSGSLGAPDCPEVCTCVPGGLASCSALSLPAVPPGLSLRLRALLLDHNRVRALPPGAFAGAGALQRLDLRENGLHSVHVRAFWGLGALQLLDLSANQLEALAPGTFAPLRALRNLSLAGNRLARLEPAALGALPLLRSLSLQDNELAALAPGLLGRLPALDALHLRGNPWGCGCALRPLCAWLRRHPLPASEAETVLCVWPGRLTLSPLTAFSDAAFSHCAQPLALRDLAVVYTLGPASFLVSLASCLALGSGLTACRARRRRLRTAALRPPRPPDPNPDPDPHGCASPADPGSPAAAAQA

R275C = assay: as above; conditions: U2OS BacMam BK variants, at 30 µM
[14] = drug combination growth inhibition, ovarian cancer – cell-based, oncology-focused library, rucaparib conditional, profiling panel (AID 1508598); conditions: patient-derived ovarian cancer cells, CellTiter-Glo viability, 144 h, stronger effect = lower value
[15] = measured here: epithelial PC-3E GFP cell survival
[16] = measured here: mesenchymal TEM4-18 mCherry cell survival
[17] = MELAS cybrid survival, CellTiter-Glo 48 h, stronger effect = higher value
[18] = Rieske KO mouse fibroblast survival, CellTiter-Glo 72 h

With CC1=NS(=O)(=O)c2cc(Cl)ccc2N1 the nuclear beta-catenin stimulation ([1]; at 10 µM) was 0.5% (inactive), the nuclear beta-catenin stimulation ([1]; stimulation, at 2 µM) was 2.4% and the insulin secretion stimulation [2] was 1.9% (inactive). For the same compound, the viability decrease [3] was 2.4% (inactive), the tube area decrease [4] was 0.4% (inactive) and the GLP1 secretion stimulation [5] was 0.6% (inactive). For the same compound, the inhibition of viability [6] was 26.2% (inactive), the viability decrease (inhibition) [7] was 8.5% (active) and the viability decrease (inhibition) [8] was 1.1% (inactive). The inhibition [9] was 4.77% (inactive), the red/green cell ratio (normalised) [10] was 1.18 (inactive) and the normalised cell number [10, 15] was 0.96. For the same compound, the normalised cell number [10, 16] was 1.14, the z-score [11, 17] was -0.405 (inactive) and -0.0836 (inactive) and the z-score [11, 18] was 0.049 and -0.314. The remaining NAD [12] was 10 nM (inactive), the log fold change Tl+ flux (F380Y) was -0.0365 (inactive) and the log fold change Tl+ flux (F380Y/beta1) was -0.0354 (inactive). The log fold change Tl+ flux (F380Y/beta2Delta) was 0.0204 (inactive), the log fold change Tl+ flux (F380Y/beta4) was -0.0353 (inactive) and the log fold change Tl+ flux [13] was -0.0135 (inactive). For the same compound, the log fold change Tl+ flux (R275C) was -0.00922 (inactive).
With CC1=C(/C=C/C(C)=C/C=C/C(C)=C/C(=O)O)C(C)(C)CCC1 the nuclear beta-catenin stimulation ([1]; at 10 µM) was 8.6% (inactive), the nuclear beta-catenin stimulation ([1]; stimulation, at 2 µM) was 8.1% and the insulin secretion stimulation [2] was 1.8% (inactive). For the same compound, the viability decrease [3] was 102% (active), the tube area decrease [4] was -33.9% (inactive) and the GLP1 secretion stimulation [5] was 14.4% (inactive). For the same compound, the inhibition of viability [6] was 102% (active), the viability decrease (inhibition) [7] was 142% (active) and the viability decrease (inhibition) [8] was 104% (active). The inhibition [9] was -0.523% (inactive), the red/green cell ratio (normalised) [10] was 0.69 (inactive) and the normalised cell number [10, 15] was 1.34. The normalised cell number [10, 16] was 0.93, the z-score [11, 17] was -0.0661 (inactive) and 0.992 (inactive) and the z-score [11, 18] was 0.0426 and 0.864. The viability ([14]; at 0.000305 µM, OCI-C5x cells, with rucaparib 10 µM, 100% = cells with rucaparib alone) was 106% (inactive), the viability ([14]; at 0.000305 µM, OCI-C5x cells, without rucaparib) was 135% (inactive) and the viability ([14]; at 0.000305 µM, OCI-P5x cells, with rucaparib 20 µM, 100% = cells with rucaparib alone) was 102% (inactive). For the same compound, the viability ([14]; at 0.000305 µM, OCI-P5x cells, without rucaparib) was 120% (inactive), the viability ([14]; at 0.00122 µM, OCI-C5x cells, with rucaparib 10 µM, 100% = cells with rucaparib alone) was 106% (inactive) and the viability ([14]; at 0.00122 µM, OCI-C5x cells, without rucaparib) was 121% (inactive). For the same compound, the viability ([14]; at 0.00122 µM, OCI-P5x cells, with rucaparib 20 µM, 100% = cells with rucaparib alone) was 105% (inactive), the viability ([14]; at 0.00122 µM, OCI-P5x cells, without rucaparib) was 119% (inactive) and the viability ([14]; at 0.00488 µM, OCI-C5x cells, with rucaparib 10 µM, 100% = cells with rucaparib alone) was 124% (inactive). The viability ([14]; at 0.00488 µM, OCI-C5x cells, without rucaparib) was 115% (inactive), the viability ([14]; at 0.00488 µM, OCI-P5x cells, with rucaparib 20 µM, 100% = cells with rucaparib alone) was 108% (inactive) and the viability ([14]; at 0.00488 µM, OCI-P5x cells, without rucaparib) was 120% (inactive). For the same compound, the viability ([14]; at 0.0195 µM, OCI-C5x cells, with rucaparib 10 µM, 100% = cells with rucaparib alone) was 106% (inactive), the viability ([14]; at 0.0195 µM, OCI-C5x cells, without rucaparib) was 111% (inactive) and the viability ([14]; at 0.0195 µM, OCI-P5x cells, with rucaparib 20 µM, 100% = cells with rucaparib alone) was 104% (inactive). The viability ([14]; at 0.0195 µM, OCI-P5x cells, without rucaparib) was 115% (inactive), the viability ([14]; at 0.0781 µM, OCI-C5x cells, with rucaparib 10 µM, 100% = cells with rucaparib alone) was 103% (inactive) and the viability ([14]; at 0.0781 µM, OCI-C5x cells, without rucaparib) was 122% (inactive). The viability ([14]; at 0.0781 µM, OCI-P5x cells, with rucaparib 20 µM, 100% = cells with rucaparib alone) was 101% (inactive), the viability ([14]; at 0.0781 µM, OCI-P5x cells, without rucaparib) was 115% (inactive) and the viability ([14]; at 0.313 µM, OCI-C5x cells, with rucaparib 10 µM, 100% = cells with rucaparib alone) was 103% (inactive). The viability ([14]; at 0.313 µM, OCI-C5x cells, without rucaparib) was 114% (inactive), the viability ([14]; at 0.313 µM, OCI-P5x cells, with rucaparib 20 µM, 100% = cells with rucaparib alone) was 98.8% (active) and the viability ([14]; at 0.313 µM, OCI-P5x cells, without rucaparib) was 109% (inactive). The viability ([14]; at 1.25 µM, OCI-C5x cells, with rucaparib 10 µM, 100% = cells with rucaparib alone) was 101% (inactive), the viability ([14]; at 1.25 µM, OCI-C5x cells, without rucaparib) was 115% (inactive) and the viability ([14]; at 1.25 µM, OCI-P5x cells, with rucaparib 20 µM, 100% = cells with rucaparib alone) was 92.2% (active). The viability ([14]; at 1.25 µM, OCI-P5x cells, without rucaparib) was 105% (inactive), the viability ([14]; at 5 µM, OCI-C5x cells, with rucaparib 10 µM, 100% = cells with rucaparib alone) was 101% (inactive) and the viability ([14]; at 5 µM, OCI-C5x cells, without rucaparib) was 104% (inactive). For the same compound, the viability ([14]; at 5 µM, OCI-P5x cells, with rucaparib 20 µM, 100% = cells with rucaparib alone) was 93.6% (active), the viability ([14]; at 5 µM, OCI-P5x cells, without rucaparib) was 99.6% (active) and the remaining NAD [12] was 10 nM (inactive). The log fold change Tl+ flux (F380Y) was 0.0395 (inactive), the log fold change Tl+ flux (F380Y/beta1) was 0.0141 (inactive) and the log fold change Tl+ flux (F380Y/beta2Delta) was -0.0201 (inactive). For the same compound, the log fold change Tl+ flux (F380Y/beta4) was 0.0201 (inactive), the log fold change Tl+ flux [13] was 0.0114 (inactive) and the log fold change Tl+ flux (R275C) was 0.0107 (inactive).
With NNC(=O)c1ccncc1 the nuclear beta-catenin stimulation ([1]; at 10 µM) was -1.9% (inactive), the nuclear beta-catenin stimulation ([1]; stimulation, at 2 µM) was -1.2% and the insulin secretion stimulation [2] was -0.1% (inactive). The viability decrease [3] was -2.7% (inactive), the tube area decrease [4] was -10.4% (inactive) and the GLP1 secretion stimulation [5] was 0.3% (inactive). The inhibition of viability [6] was 9.9% (inactive), the viability decrease (inhibition) [7] was 10.1% (inactive) and the viability decrease (inhibition) [8] was 6.5% (inactive). For the same compound, the inhibition [9] was 6.29% (inactive), the red/green cell ratio (normalised) [10] was 1.18 (inactive) and the normalised cell number [10, 15] was 1.01. For the same compound, the normalised cell number [10, 16] was 1.19, the z-score [11, 17] was -0.127 (inactive) and -0.162 (inactive) and -0.645 (inactive) and the z-score [11, 18] was 0.295 and -0.273 and 1.51. The remaining NAD [12] was 10 nM (inactive), the log fold change Tl+ flux (F380Y) was 0.00909 (inactive) and the log fold change Tl+ flux (F380Y/beta1) was 0.0138 (inactive). The log fold change Tl+ flux (F380Y/beta2Delta) was 0.00988 (inactive), the log fold change Tl+ flux (F380Y/beta4) was 0.0513 (inactive) and the log fold change Tl+ flux [13] was 0.0222 (inactive). The log fold change Tl+ flux (R275C) was 0.00765 (inactive).
